Laboratory results published in PubChem BioAssay (EPA / NIEHS).
The source made the active and inactive calls. The calls were made as follows: active = hit-call score of the fitted dose curve at least 0.9, where 1 is the maximum; inactive = score below 0.9.

How the values were obtained:
[1] = ATG_CRE_CIS: Attagene CIS-FACTORIAL HepG2 Assay for human cAMP Responsive Element (CRE) binding protein 3 (AID 2282926); settings: HepG2 CRE cis-reporter, Attagene multiplexed mRNA; actives raise or lower the signal
Method in brief: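 Readout: fluorescently labelled reporter transcripts resolved by capillary electrophoresis after RT-PCR, taken 24 h post-dosing in transfected HepG2. Endogenous transcription factor activity drives each cis-element reporter; gain or loss of signal fitted relative to DMSO control.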

[2] = biological target: CCAAT/enhancer-binding protein beta (Homo sapiens) (UniProt P17676); assay: ATG_C_EBP_CIS: Attagene CIS-FACTORIAL HepG2 Assay for human CCAAT/Enhancer Binding Protein (C/EBP) beta (AID 2282927); settings: HepG2 Attagene cis-factorial transcription factor reporter; actives raise or lower the signal
Method in brief: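 RT-PCR/capillary electrophoresis fluorescence of reporter mRNA, 24 h post-dose, in HepG2 cells carrying transfected cis-promoter reporter units. Bidirectional curve fitting against DMSO baseline captures gain or loss of signal.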

[3] = ATG_CMV_CIS: Attagene CIS-FACTORIAL HepG2 Assay for human CMV (Internal Marker) (AID 2282928); settings: HepG2 CMV promoter reporter, transcription factor profiling; actives raise or lower the signal;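 also: endpoint acts as a background internal control marker rather than a target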
Method in brief: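 Bidirectional fits against DMSO are applied to reporter mRNA, read by RT-PCR with capillary electrophoresis, from HepG2 cells exposed 24 h. The endpoint serves as an internal CMV background marker within the cis-factorial reporter panel.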

[4] = ATG_DR4_LXR_CIS: Attagene CIS-FACTORIAL HepG2 Assay for human Liver X Receptor (LXR), DR4 submotif (AID 2282929); settings: HepG2 Attagene DR4 cis-reporter, mRNA transcription; actives raise or lower the signal
Method in brief: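 HepG2 cells transiently transfected with cis-promoter-driven multiplexed reporter units (DR4 element) were dosed for 24 h. Reporter mRNA was quantified by RT-PCR, fluorescent primer extension, HpaI digestion and capillary electrophoresis; bidirectional fitting versus DMSO baseline.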

[5] = biological target: Aryl hydrocarbon receptor (Homo sapiens) (UniProt P35869); assay: ATG_Ahr_CIS: Attagene CIS-FACTORIAL HepG2 Assay for human Aryl Hydrocarbon Receptor (Ahr) (AID 2282930); settings: HepG2 AhR cis-factorial reporter transcription; actives raise or lower the signal
Method in brief: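 HepG2 cells transiently transfected with cis-element-driven multiplexed reporter transcription units; endogenous transcription factor activity measured as reporter mRNA 24 h after dosing. RT-PCR, 6-FAM labelling, HpaI digestion, capillary electrophoresis; bidirectional fitting versus DMSO baseline.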

[6] = ATG_AP_1_CIS: Attagene CIS-FACTORIAL HepG2 Assay for human Activator Protein 1 (AP-1) (AID 2282931); settings: HepG2 Attagene cis-factorial AP-1 reporter mRNA; actives raise or lower the signal
Method in brief: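 HepG2 cells transiently transfected with cis-element-driven multiplex reporter units; 24 h compound exposure. Reporter mRNA quantified by RT-PCR, FAM-labelled fragments resolved by capillary electrophoresis; bidirectional fit versus DMSO baseline.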

[7] = ATG_AP_2_CIS: Attagene CIS-FACTORIAL HepG2 Assay for human Activator Protein 2 (AP-2) (AID 2282932); settings: HepG2 AP-2 cis-reporter, Attagene transcription factor profiling; actives raise or lower the signal
Method in brief: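 Cells (HepG2) transfected with promoter-driven reporter constructs, treated 24 h. Total RNA reverse-transcribed, reporter cDNA PCR-amplified, FAM-labelled by primer extension, digested, resolved by capillary electrophoresis. Activity fitted both directions versus DMSO.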

[8] = ATG_BRE_CIS: Attagene CIS-FACTORIAL HepG2 Assay for human Bone Morphogenetic Protein (BMP) Response Element (BRE) (AID 2282933); settings: HepG2 BMP response element reporter, Attagene transcription factor profiling; actives raise or lower the signal
Method in brief: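 Read-out: reporter mRNA induction quantified by RT-PCR and capillary electrophoresis after 24 h chemical exposure of transfected HepG2 cells. Endogenous factor activity on the BMP response element; gain or loss fitted against DMSO baseline.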

[9] = biological target: Retinoic acid receptor alpha (Homo sapiens) (UniProt P10276); assay: ATG_DR5_RAR_CIS: Attagene CIS-FACTORIAL HepG2 Assay for human Retinoic Acid Receptor Alpha (RARE), DR5 submotif (AID 2282934); settings: HepG2 Attagene cis-factorial RARE DR5 reporter, mRNA; actives raise or lower the signal
Method in brief: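 HepG2 cells transiently transfected with multiplexed reporter units under cis (DR5 RARE) promoters, so endogenous transcription factor activity is measured. After 24 h compound exposure, reporter mRNA is quantified by RT-PCR with fluorescent labelling and capillary electrophoresis; bidirectional fitting versus DMSO.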

[10] = biological target: Transcription factor E2F1 (Homo sapiens) (UniProt Q01094); assay: ATG_E2F_CIS: Attagene CIS-FACTORIAL HepG2 Assay for human E2F Transcription Factor 1 (AID 2282935); settings: HepG2 Attagene cis-reporter, E2F reporter RNA transcripts; actives raise or lower the signal
Method in brief: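 First, HepG2 cells were transfected with reporter transcription units. Next, they were dosed for 24 h. Then RNA was isolated, converted to cDNA, PCR-amplified, FAM-labeled, HpaI-digested and analyzed by capillary electrophoresis.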

[11] = ATG_E_Box_CIS: Attagene CIS-FACTORIAL HepG2 Assay for human Enhancer Box (E-box) (AID 2282936); settings: HepG2 E-box cis-reporter transcription, actives raise or lower the signal
Method in brief: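 Endogenous transcription factor activity was sensed in human HepG2 liver cells through transfected cis-promoter reporter units. After 24 h of dosing, total RNA was reverse-transcribed and reporter cDNA resolved by capillary electrophoresis.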

[12] = ATG_M_61_CIS: Attagene CIS-FACTORIAL HepG2 Assay for M61 Transcription Factor (Internal Marker) (AID 2282937); settings: HepG2 Attagene CIS-FACTORIAL M61 internal marker reporter; actives raise or lower the signal
Method in brief: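 HepG2 cells transiently transfected with cis-element-driven multiple reporter transcription units, dosed for 24 h. Reporter mRNA measured by RT-PCR, 6-FAM primer-extension labelling, HpaI digestion and capillary electrophoresis; bidirectional fit versus DMSO baseline.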

[13] = ATG_EGR_CIS: Attagene CIS-FACTORIAL HepG2 Assay for human Early Growth Response 1 (EGR1) (AID 2282938); settings: HepG2 Attagene CIS-FACTORIAL EGR reporter mRNA; actives raise or lower the signal
Method in brief: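 HepG2 cells transiently transfected with cis-promoter-driven multiplexed reporter transcription units; reporter mRNA measured 24 h after compound dosing by RT-PCR, 6-FAM primer extension, HpaI digestion and capillary electrophoresis. Bidirectional fit versus DMSO baseline.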

[14] = ATG_M_19_CIS: Attagene CIS-FACTORIAL HepG2 Assay for M19 Transcription Factor (Internal Marker) (AID 2282939); settings: HepG2 Attagene CIS-FACTORIAL M19 internal marker reporter; actives raise or lower the signal
Method in brief: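 Readout: fluorescent reporter-transcript fragments by capillary electrophoresis after RT-PCR. Human HepG2 liver cells carried transfected MRTU constructs reporting endogenous transcription-factor activity; exposure 24 h. Gain or loss of signal fitted relative to DMSO.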

[15] = ATG_Ets_CIS: Attagene CIS-FACTORIAL HepG2 Assay for human Erythroblast Transformation Specific (ETS) (AID 2282941); settings: HepG2 ETS cis-reporter transcription, actives raise or lower the signal
Method in brief: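 Endogenous transcription factor activity read as reporter mRNA via RT-PCR and capillary electrophoresis, with gain or loss fitted bidirectionally against DMSO. Human HepG2 liver cells, transiently transfected CIS reporter constructs, 24 h exposure.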

[16] = ATG_FoxO_CIS: Attagene CIS-FACTORIAL HepG2 Assay for human Forkhead box O (FoxO) (AID 2282943); settings: HepG2 Attagene cis-reporter, FoxO element, mRNA; actives raise or lower the signal
Method in brief: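 HepG2 cells transiently transfected with cis-promoter-driven multiple reporter transcription units; 24 h after chemical dosing, reporter mRNA quantified by RT-PCR, fluorescent primer extension, HpaI digestion and capillary electrophoresis. Bidirectional fitting versus DMSO baseline.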

[17] = ATG_GLI_CIS: Attagene CIS-FACTORIAL HepG2 Assay for human Zinc Finger Protein GLI1 (AID 2282945); settings: HepG2, Attagene cis-factorial reporter mRNA, GLI element; actives raise or lower the signal
Method in brief: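 HepG2 cells transiently transfected with cis-promoter multiplexed reporter units report endogenous transcription factor activity. After 24 h chemical exposure, reporter mRNA was quantified by RT-PCR, 6-FAM labelling, HpaI digestion and capillary electrophoresis, with bidirectional fitting against DMSO.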

[18] = ATG_GATA_CIS: Attagene CIS-FACTORIAL HepG2 Assay for human GATA Binding Protein (AID 2282944); settings: HepG2 GATA cis-element reporter, Attagene multiplex mRNA; actives raise or lower the signal
Method in brief: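 Read-out: fluorescent reporter mRNA fragments resolved by capillary electrophoresis after RT-PCR. Human liver HepG2 cells carried transiently transfected cis-regulated reporter constructs; chemicals incubated 24 h; gain or loss of signal fitted relative to DMSO.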

[19] = biological target: Hepatocyte nuclear factor 3-beta (Homo sapiens) (UniProt Q9Y261); assay: ATG_FoxA2_CIS: Attagene CIS-FACTORIAL HepG2 Assay for human Forkhead box A2 (FOXA2) (AID 2282942); settings: HepG2 cis-reporter transcription factor activity, 24 h; actives raise or lower the signal
Method in brief: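 HepG2 cells transiently transfected with multiple cis-regulated reporter transcription units, dosed for 24 h. Reporter mRNA measured by RT-PCR, 6-FAM labelling, HpaI digestion and capillary electrophoresis; bidirectional fitting against DMSO baseline.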

Measured: AC50

Aryl hydrocarbon receptor (Homo sapiens), sequence (P35869 whole entry, looked up): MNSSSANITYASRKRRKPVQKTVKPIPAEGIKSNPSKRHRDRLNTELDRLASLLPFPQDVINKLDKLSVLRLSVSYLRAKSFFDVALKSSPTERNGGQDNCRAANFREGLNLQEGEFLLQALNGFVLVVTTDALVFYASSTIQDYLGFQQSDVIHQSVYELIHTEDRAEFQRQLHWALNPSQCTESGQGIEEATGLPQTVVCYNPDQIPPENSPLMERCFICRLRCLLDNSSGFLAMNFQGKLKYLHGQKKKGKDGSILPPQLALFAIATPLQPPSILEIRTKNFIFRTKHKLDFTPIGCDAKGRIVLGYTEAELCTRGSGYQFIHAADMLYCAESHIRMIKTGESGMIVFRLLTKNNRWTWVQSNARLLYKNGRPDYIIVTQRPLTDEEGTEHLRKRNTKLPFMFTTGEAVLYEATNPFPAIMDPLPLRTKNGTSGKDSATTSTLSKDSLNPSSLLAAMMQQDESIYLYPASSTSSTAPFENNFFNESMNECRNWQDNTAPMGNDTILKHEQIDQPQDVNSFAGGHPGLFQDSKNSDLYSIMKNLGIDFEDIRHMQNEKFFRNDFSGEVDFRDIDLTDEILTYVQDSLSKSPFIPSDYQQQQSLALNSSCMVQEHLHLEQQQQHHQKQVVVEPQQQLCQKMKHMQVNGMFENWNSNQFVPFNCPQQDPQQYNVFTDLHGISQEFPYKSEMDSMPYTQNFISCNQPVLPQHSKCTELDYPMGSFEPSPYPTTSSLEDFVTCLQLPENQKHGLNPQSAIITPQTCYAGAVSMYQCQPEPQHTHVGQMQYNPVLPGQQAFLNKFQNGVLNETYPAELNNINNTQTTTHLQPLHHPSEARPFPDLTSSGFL
Transcription factor E2F1 (Homo sapiens), sequence (Q01094 whole entry, looked up): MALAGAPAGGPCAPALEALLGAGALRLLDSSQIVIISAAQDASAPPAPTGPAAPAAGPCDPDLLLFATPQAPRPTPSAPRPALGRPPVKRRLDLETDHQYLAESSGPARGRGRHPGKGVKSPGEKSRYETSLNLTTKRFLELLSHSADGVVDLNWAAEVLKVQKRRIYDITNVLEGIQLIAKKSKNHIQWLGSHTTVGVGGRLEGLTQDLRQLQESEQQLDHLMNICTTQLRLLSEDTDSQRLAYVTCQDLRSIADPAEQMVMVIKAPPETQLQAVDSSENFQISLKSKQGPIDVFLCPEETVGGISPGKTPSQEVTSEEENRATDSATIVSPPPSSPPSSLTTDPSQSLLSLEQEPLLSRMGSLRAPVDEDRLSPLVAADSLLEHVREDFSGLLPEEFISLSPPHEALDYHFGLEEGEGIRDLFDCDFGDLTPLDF
CCAAT/enhancer-binding protein beta (Homo sapiens), sequence (P17676 whole entry, looked up): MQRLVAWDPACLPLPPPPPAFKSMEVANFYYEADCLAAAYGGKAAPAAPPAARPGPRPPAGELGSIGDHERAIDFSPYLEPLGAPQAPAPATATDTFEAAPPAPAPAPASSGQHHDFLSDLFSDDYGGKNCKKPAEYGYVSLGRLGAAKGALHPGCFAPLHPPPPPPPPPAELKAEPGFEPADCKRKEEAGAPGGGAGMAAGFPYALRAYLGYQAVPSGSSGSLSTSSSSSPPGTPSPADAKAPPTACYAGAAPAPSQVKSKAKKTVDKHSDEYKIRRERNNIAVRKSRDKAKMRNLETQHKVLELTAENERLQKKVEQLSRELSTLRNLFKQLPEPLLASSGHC
Retinoic acid receptor alpha (Homo sapiens), sequence (P10276 whole entry, looked up): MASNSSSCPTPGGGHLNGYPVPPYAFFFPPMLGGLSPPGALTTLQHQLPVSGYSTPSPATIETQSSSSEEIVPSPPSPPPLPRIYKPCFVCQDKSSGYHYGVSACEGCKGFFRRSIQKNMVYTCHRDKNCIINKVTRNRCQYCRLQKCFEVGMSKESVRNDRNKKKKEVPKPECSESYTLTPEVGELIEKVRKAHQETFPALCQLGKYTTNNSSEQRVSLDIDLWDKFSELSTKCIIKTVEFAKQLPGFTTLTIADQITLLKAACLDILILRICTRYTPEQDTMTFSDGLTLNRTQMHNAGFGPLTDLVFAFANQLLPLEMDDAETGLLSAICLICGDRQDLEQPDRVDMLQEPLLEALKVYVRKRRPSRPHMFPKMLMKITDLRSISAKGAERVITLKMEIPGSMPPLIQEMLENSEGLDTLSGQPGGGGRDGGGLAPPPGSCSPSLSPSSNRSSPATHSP
Hepatocyte nuclear factor 3-beta (Homo sapiens), sequence (Q9Y261 whole entry, looked up): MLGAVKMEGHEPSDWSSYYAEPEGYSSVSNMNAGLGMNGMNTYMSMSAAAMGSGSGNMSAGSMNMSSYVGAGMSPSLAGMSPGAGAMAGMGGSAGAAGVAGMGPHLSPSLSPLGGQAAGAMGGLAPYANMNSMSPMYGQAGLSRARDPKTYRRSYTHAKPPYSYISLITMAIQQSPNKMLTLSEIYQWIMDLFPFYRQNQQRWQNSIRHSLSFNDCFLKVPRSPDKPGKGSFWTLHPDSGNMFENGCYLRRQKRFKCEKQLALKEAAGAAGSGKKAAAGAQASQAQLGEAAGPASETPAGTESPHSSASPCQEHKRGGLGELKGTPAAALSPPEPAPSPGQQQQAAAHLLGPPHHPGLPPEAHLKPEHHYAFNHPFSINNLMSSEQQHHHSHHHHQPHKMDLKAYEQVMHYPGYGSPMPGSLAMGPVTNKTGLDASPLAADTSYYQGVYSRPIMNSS

CCN(CCC#N)c1ccc(N=Nc2ccc([N+](=O)[O-])cc2)cc1
not listed: [18] | [19]
inactive: all other assays above

C=C(C)C(=O)OCCOC1CC2CC1C1C=CCC21 (stereo not given)
not listed: [19]
inactive: all other assays above

CCCCOC(=O)CCCCCCCC(=O)OCCCC
not listed: [16] | [17]
inactive: all other assays above

C[C@H]1O[C@@H](O[C@H]2[C@@H](O)C[C@H](O[C@H]3[C@@H](O)C[C@H](O[C@H]4CC[C@@]5(C)[C@H](CC[C@@H]6[C@@H]5C[C@@H](O)[C@]5(C)[C@@H](C7=CC(=O)OC7)CC[C@]65O)C4)O[C@@H]3C)O[C@@H]2C)C[C@H](O)[C@@H]1O
active: [1] 0.0776 µM | [2] 0.0593 µM | [3] 2.56 µM | [4] 0.11 µM | [7] 0.0857 µM | [13] 0.163 µM | [15] 0.145 µM | [16] 0.202 µM | [18] 0.335 µM
not listed: [19]
inactive: all other assays above

OCCCCC(O)CO (stereo not given)
not listed: [16]
inactive: all other assays above

C=COCCOCCOC=C
not listed: [18] | [19]
inactive: all other assays above

CCOC(=O)C(C#N)=C(c1ccccc1)c1ccccc1
active: [1] 63 µM | [4] 29.6 µM | [6] 178 µM | [8] 125 µM | [13] 20 µM
not listed: [17] | [19]
inactive: all other assays above

Cc1occc(=O)c1OC(=O)C(C)C
not listed: [11]
inactive: all other assays above

CCc1ncc(C)[nH]1
not listed: [16]
inactive: all other assays above

CCN(CC)C(=O)N(CC)CC
not listed: [18] | [19]
inactive: all other assays above

CCCC(=O)OCCc1ccccc1
not listed: [19]
inactive: all other assays above

CC=Cc1ccc(OCC)c(O)c1
active: [5] 11.3 µM
not listed: [18]
inactive: all other assays above

CSc1c(Cl)c(Cl)c(Cl)c(Cl)c1Cl
active: [1] 169 µM | [3] 26.3 µM | [4] 32 µM | [11] 26 µM | [17] 185 µM
not listed: [19]
inactive: all other assays above

C=Cc1ccc(C)cc1
not listed: [18]
inactive: all other assays above

CCCCCCOCCOCCO
not listed: [19]
inactive: all other assays above
